The list is not random: actives were taken first. Their share in the collection is about 2.4%.
D2 PAM-1 = human D2 receptor positive allosteric modulation; potentiation, % (no concentration beside the values); P14416; 0.23% of 360,000 active; DiscoveRx D2 beta-arrestin cells, luminescence, 90 min; 100% = 57 uM dopamine signal; AID 624464; in the data active = potentiation above about 50%; inconclusive = mostly about 30% to 49%
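PathHunter beta-arrestin assay in DiscoveRx D2 cells. Compounds were added with an EC20 of dopamine (50 nM final) for 90 min at 37 deg C. Luminescence was read 1 h after detection reagent, with 57 uM dopamine as the EC100 control.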
D2 ag-1 = D2 dopamine receptor (human) agonism; HEK293 T-REx D2 cells, calcium flux agonist mode; activation, % at 2 µM; 0.53% of 340,000 active;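 active = activation over 3 SD above normal in the single-dose calcium agonist read, cut at about 30% in these data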
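HEK293 Trex D2 cells, tetracycline-induced, o/n 30 C 5% CO2; no-wash Ca dye, RT 30–90 min; 10-cycle baseline, 23 nl cpd added, kinetic Ca read 180 s; agonist hits = positive Ca response.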
D2 PAM-2 = positively modulates the human D2 dopamine receptor allosterically; P14416; HEK293 T-REx D2, calcium flux, EC20 dopamine potentiation; potentiation, % at 10 µM; 0.34% of 340,000 active; AID 485347;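 active = potentiation over 3 SD above the plate norm, cut at about 30% in these data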
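Potentiation of an EC20 dopamine calcium response is measured in a force-coupled, tetracycline-inducible Hek293 Trex D2 line. Compound-only kinetic reads over 180 s flag agonists before dopamine addition.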
D2 ag-2 = agonists of human D2 dopamine receptor (beta-arrestin) | P14416 | DiscoveRx PathHunter D2 beta-arrestin, luminescence, 90 min; 100% = 57 uM dopamine signal | activation, % (no concentration beside the values) | 0.084% of 360,000 active; in the data active = activation above about 40%; inconclusive = between about 15% and that limit
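DiscoveRx PathHunter D2 beta-arrestin cells (2,100/well) attached overnight, then compound-stimulated 90 min at 37 C in HBSS/10 mM HEPES/0.1% Tween-20 buffer; beta-galactosidase complementation read by luminescence after 1 h at ambient temperature. Dopamine 57 uM final (EC100) as control.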
D2 antag = antagonists of human D2 dopamine receptor. HEK293 TREx D2 cells, calcium flux, dopamine EC80. 2% of 340,000 active. P14416. inhibition, % at 10 µM. AID 485344; in the data active = inhibition above about 30%; inactive = below that, where a call was filed
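Tetracycline-induced HEK293 T-REx cells expressing D2 force-coupled to calcium signalling were dye-loaded, exposed to compound for 180 s, then challenged with an EC80 of dopamine; calcium flux was followed kinetically for a further 180 s.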
D3 arrestin ag = confirmation of human D3 dopamine receptor agonists, beta-arrestin; shares compounds with D2 ag-1; DiscoveRx D3 beta-arrestin cells, luminescence, 90 min; Potency, µM (highest dose often 76.9 µM), usual class: activators; 4% of 2,300 active; AID 720506; also: nearly all actives have a fitted effect of over 70% in size
Target sequence (P35462 whole entry, looked up): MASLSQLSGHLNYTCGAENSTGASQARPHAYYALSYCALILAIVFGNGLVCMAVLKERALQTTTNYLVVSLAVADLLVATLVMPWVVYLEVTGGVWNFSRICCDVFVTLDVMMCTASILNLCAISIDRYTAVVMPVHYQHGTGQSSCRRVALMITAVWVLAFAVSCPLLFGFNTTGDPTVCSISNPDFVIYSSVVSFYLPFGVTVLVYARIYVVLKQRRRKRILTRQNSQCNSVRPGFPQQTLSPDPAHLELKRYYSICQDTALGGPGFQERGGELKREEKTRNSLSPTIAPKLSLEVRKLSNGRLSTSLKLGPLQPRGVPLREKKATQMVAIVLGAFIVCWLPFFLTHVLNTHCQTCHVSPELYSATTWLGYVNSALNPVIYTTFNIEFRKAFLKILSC
D2 ag-3 = activates human D2 dopamine receptor in D3 counterscreen; shares compounds with D2 ag-1; DiscoveRx PathHunter D2 beta-arrestin, luminescence, 90 min; response scale: percent relative to full dopamine signal; Potency, µM (doses to about 76.9 µM), actives largely listed as activators; 5.9% of 2,300 active; AID 720507; also: nearly all actives have a fitted effect of over 70% in size
Hits are given with their value; 0 = inactive; ? = inconclusive; - = no result shown. Unless noted, calls follow the shape of the dose curve; as a rule, active = well fitted activation curve with a large enough effect; inconclusive = small, poorly fitted or top-dose-only effect; inactive = flat fitted curve, though single readings scatter.

SMILES | D2 PAM-1 | D2 ag-1 | D2 PAM-2 | D2 ag-2 | D2 antag | D3 arrestin ag | D2 ag-3
NC(CCc1ccccc1)c1csc(Nc2cnccn2)n1 (stereo unspecified) | 0 | - | - | 0 | - | - | -
c1ccc(-c2ccccc2OCCCN2CCCC2)cc1 | 0 | 0 | 0 | 0 | 0 | - | -
COc1cc(C(CCN2CCN(c3ccccc3)CC2)c2c(OC)cc(OC)c3c(C)cc(=O)oc23)cc(OC)c1OC (stereo unspecified) | 0 | 0 | 0 | 0 | 0 | 0 | 0
COc1ccc(NC(=O)C(CC(C)C)NS(=O)(=O)c2ccc3c(c2)oc(=O)n3C)cc1Cl (stereo unspecified) | - | - | 0 | - | - | - | -
CC(=O)c1cc(-c2ccccc2)n(CCC(=O)NCCc2ccccc2)c1C | - | 0 | 0 | - | - | - | -
Cc1ccc(C)c(N/C(N)=N/c2nc(C)cc(C)n2)c1 | 0 | 56 | 0 | 0 | 0 | 0 | 0
O=C(NCCN1CCN(c2ccccc2)CC1)Nc1cccc(Br)c1 | 0 | 0 | 0 | 0 | 0 | - | -
Cc1ccc(S(=O)(=O)N(Cc2cccnc2)Cc2cc3ccccc3[nH]c2=O)cc1 | 0 | 0 | 0 | 0 | 93.9 | 0 | 0
Cc1ccc(S(=O)(=O)NCC(=O)OCC(=O)N2CCN(C(=O)c3ccco3)CC2)cc1C | 0 | 0 | 0 | 0 | 0 | - | -
COc1ccc(C)cc1NC(=O)c1cc(S(=O)(=O)N2CCOCC2)cn1C | 0 | 0 | 0 | 0 | 0 | - | -
Cc1cccc(NC(=S)N2CCN(c3ccccn3)CC2)c1 | 0 | 0 | 0 | 0 | 0 | - | -
CCOc1ccc(-n2ccnc2SCC(=O)Nc2nc3ccc(C)cc3s2)cc1 | - | 0 | 0 | - | - | - | -
C[C@@H]1[C@H](O)C[C@@]23COC(=O)C2=CCC[C@@H]3[C@@]1(C)CC/C(=C/CO)CO | 0 | 0 | 0 | 0 | 0 | - | -
Cc1ncc(CO)c2c1Oc1nc(-c3ccc(Cl)cc3)nc(SCC(=O)N3CCCCC3)c1C2 | - | 0 | 0 | - | - | - | -
O=C(c1ccc(F)c(S(=O)(=O)N2CCOCC2)c1)N(c1ccccc1)c1ccccn1 | 0 | - | - | 0 | - | 0 | ?
CC(=O)Nc1ccc(C(=O)Nc2cc(C(F)(F)F)ccc2-n2cnc3ccccc32)cc1 | 0 | 0 | 0 | 0 | 0 | 0 | 0
COc1ccc([C@H](C)NC[C@H](O)c2ccc(O)c(NC=O)c2)cc1 | 0 | 33 | 0 | 0 | 0 | 0 | 0
Cc1cccc(N2CCN(Cc3cc(=O)oc4cc(C)ccc34)CC2C)c1 (stereo unspecified) | - | - | 0 | - | - | - | -
Cc1ccc(C)c(N2CCN(C(c3ccc(F)cc3)c3nnc(-c4ccccc4)o3)CC2)c1 (stereo unspecified) | - | 0 | 0 | - | - | - | -
COc1cccc(-c2nc(SCc3cc(=O)c4ccc(C)c(C)c4[nH]3)n[nH]2)c1 | - | 0 | 0 | - | - | - | -
Cc1cccc(NC(=O)C2CCN(c3nc4ccccc4[nH]3)CC2)c1C | - | 0 | 0 | - | - | - | -
CCOc1ccc(C(c2c(O)cc(C)n(CCOC)c2=O)N2CCN(c3ccccc3F)CC2)cc1 (stereo unspecified) | - | 0 | 0 | - | - | - | -
O=C(O)c1cccc(-n2c(/C=C/c3ccc([N+](=O)[O-])cc3)nc3ccccc3c2=O)c1 | 0 | 0 | 0 | 0 | 0 | 0 | 0
O=C(NC(Nc1nc2ccc([N+](=O)[O-])cc2s1)(C(F)(F)F)C(F)(F)F)c1cccnc1 | 0 | 0 | 0 | 0 | 0 | 0 | 0
COc1cc(Nc2ccn3nccc3n2)cc(OC)c1OC | 0 | - | - | 0 | - | - | -
SMILES | D2 PAM-1 | D2 ag-1 | D2 PAM-2 | D2 ag-2 | D2 antag | D3 arrestin ag | D2 ag-3
Cn1c(CCN2CCN(c3ccccn3)CC2)nc2cc(NC(=O)COc3ccc([N+](=O)[O-])cc3)ccc21 | 0 | 82 | 0 | 0 | 31 | 0 | 0
CN1CCc2c(sc(/N=C/c3c[nH]c4ccccc34)c2C#N)C1 | 0 | 49.3 | 0 | 0 | 0 | 0 | 0
COC(=O)C1CCN(Cc2cc(=O)oc3cc(C)c(Cl)cc23)CC1 | 0 | 31.1 | 0 | ? | 0 | 3.16µM | 0
CCN1CCN(C(c2cccc(F)c2)c2c(O)cc(C)n(CCOC)c2=O)CC1 (stereo unspecified) | - | - | 0 | - | - | - | -
COc1ccc(COCC(O)CN2CCc3ccccc3C2)cc1OC (stereo unspecified) | 0 | - | - | 0 | - | - | -
COCCCNC(=O)c1ccc(-n2c(-c3ccccc3)cc3c2CCC(C)C3)cc1 (stereo unspecified) | - | 0 | 0 | - | - | - | -
CCOc1ccccc1N1CCN(Cc2ccc(Br)s2)CC1 | 0 | - | 0 | 0 | - | 0 | 0
COc1ccc(C(=O)CCN2CCN(c3ccccc3OC)CC2)cc1 | 0 | 0 | 0 | 0 | 0 | - | -
O=C(NCc1ccc2c(c1)CCN2C(=O)c1ccncc1)c1ccccc1Cl | - | 0 | 0 | - | - | - | -
Cc1c(NS(=O)(=O)c2cccc(C(=O)N3CCCC3)c2)c(=O)n(-c2ccccc2)n1C | 0 | - | - | 0 | - | - | -
Cc1ccc(C)c(NC(=O)COC(=O)CC2CC3CCC2C3)c1 (stereo unspecified) | 0 | - | - | 0 | - | - | -
CCN1CCc2nc(N)oc2CC1 | 0 | 0 | 0 | 0 | 0 | - | -
Brc1cccc(CN2CCN(c3ncccn3)CC2)c1 | ? | 73 | 0 | 73 | 85 | 0 | 11µM
COc1cc(NC(=O)COc2cccc(OC)c2)cc(OC)c1 | 0 | 0 | 0 | 0 | 0 | - | -
O=C(/C=C/c1ccco1)N1CCCC(c2ccccc2)C1 (stereo unspecified) | 0 | 57 | 0 | 0 | 56 | 0 | 0
CCc1ccc2c(CN3CCC(C(=O)OC)CC3)cc(=O)oc2c1 | 0 | 105.7 | 0 | 66.5 | 105.8 | 3.98µM | 8.91µM
Fc1ccccc1N1CCN(Cc2cccnc2)CC1 | 0 | 73 | 0 | ? | 68 | ? | ?
CN(CC(=O)Nc1ccccc1Cl)C(=O)COC(=O)c1nc(Cl)ccc1Cl | 0 | 0 | 0 | 0 | 0 | - | -
COc1ccc(CN2CCN(Cc3ccccc3F)CC2)c(OC)c1 | 0 | 0 | 0 | 0 | 0 | - | -
Cc1cc(C)nc(/N=C(\N)Nc2ccc(CC(=O)OC(C)C)cc2)n1 | 0 | 33 | 0 | 0 | 59 | 0 | ?
Cc1oc(-c2ccccc2Cl)nc1CS(=O)CC(=O)N1CCN(c2cccc(C(F)(F)F)c2)CC1 (stereo unspecified) | - | - | 0 | - | - | - | -
O=C(O)/C=C/C(=O)NCCc1ccccc1 | 0 | 77.9 | 0 | 0 | 60.9 | 0 | 0
CCOc1ccc(NC(=O)CCN2CCN(c3ccccc3)CC2)cc1 | 0 | 98 | 0 | ? | 83 | ? | ?
Cc1ccc(-c2nonc2NC(=O)c2ccco2)cc1C | - | 0 | 0 | - | - | - | -
CCN(CC)CCOC(=O)c1ccc(Cl)cc1 | 0 | 0 | 0 | 0 | 0 | - | -

High-throughput results deposited in PubChem BioAssay by National Center for Advancing Translational Sciences (NCATS).
